The values below come from PubChem BioAssay AID651640 (Broad Institute, 2012).

About 6,000 (1.7%) of roughly 350,000 compounds were called active. Roughly 5% stayed inconclusive and do not appear here. The sample as a whole holds a higher share of actives than the screen did. Values without a mark were called inactive. Cut-off read from the data, not from the text of the source: active = CPE inhibition above about 20% (passing the limit was not always enough); inconclusive = no clear call, values can overlap the other calls; tested in BHK-21 cells.

A short description of this experiment: inhibitors of DENV2 cytopathic effect, primary screen, cell-based, plate reader, single concentration (AID 651640).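 Note: 0% = median of neutral control wells and 100% = median of positive control wells.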 Particulars: DENV2-infected cells, cytopathic effect rescue, at 9.99 µM, hits give high values. (In general: Protection from cytopathic effect is a common read-out in antiviral testing.)
For `CCNC(=O)[C@H]1[C@H](CO)[C@H]2Cn3c(cccc3=O)[C@H]2N1C(=O)C1CCCC1`, the CPE inhibition is 3.43%. The same measure for `C/C=C/c1ccc2c(c1)O[C@@H](CN(C)S(=O)(=O)c1ccc(F)cc1)[C@@H](C)CN([C@H](C)CO)S2(=O)=O`: 1.09%; for `Cc1noc(C)c1NC(=O)Nc1ccc2c(c1)CC(=O)N([C@H](C)CO)C[C@@H](C)[C@H](CN(C)S(=O)(=O)c1cccs1)O2`: 5.9%; for `C[C@@H]1CN([C@@H](C)CO)C(=O)c2cc(N(C)C)ccc2O[C@H]1CN(C)Cc1ccc(C(F)(F)F)cc1`: 2.48%. Then `CCCC(=O)Nc1ccc2c(c1)C(=O)N(C)C[C@@H](OC)[C@H](C)CN(C(C)=O)[C@H](C)CO2`, with 4.44%; and `Cc1ccc(S(=O)(=O)N2C[C@]3(O)C[C@@H]4C(=O)N(c5ccccc5)C(=O)[C@@H]4C[C@]3(OC(=O)NC3CC3)C2)cc1`, with 0.334%; and `O=C(C[C@H]1C[C@@H]2c3cc(NC(=O)c4ccc5c(c4)OCO5)ccc3O[C@@H]2[C@@H](CO)O1)NCCN1CCCCC1`, with -1.97%.

With `O=C(C[C@H]1CC[C@H](NC(=O)C2CCC2)[C@@H](CO)O1)Nc1nccs1`, the CPE inhibition is 0.802%. The same measure for `C[C@H]1CN([C@@H](C)CO)C(=O)c2cc(C#Cc3ccc(F)cc3)cnc2O[C@@H]1CN(C)C(=O)Nc1ccc(F)cc1`: -4.85%; for `CCOc1ccc(C(=O)Nc2ccc(S(=O)(=O)Nc3cc(C)on3)cc2)cc1`: 1.57%. On to `CC(C)NC(=O)N(C)C[C@@H]1Oc2ncc(C3=CCCCC3)cc2C(=O)N([C@H](C)CO)C[C@@H]1C`, for which the CPE inhibition is 4.71%. Then `CCc1nc2c(OCc3cccc(OC)c3)cccn2c1N(C)C(=O)C(C)C`, with 3.81%; and `O=C(NS(=O)(=O)c1cccs1)[C@H]1O[C@@H](n2ccc(=O)[nH]c2=O)[C@H](O)[C@@H]1O`, with 77.5% (active); and `C[C@@H]1CN([C@H](C)CO)S(=O)(=O)c2ccc(C3=CCCC3)cc2O[C@H]1CN(C)C(=O)Nc1ccc2c(c1)OCO2`, with 21.4% (active). The same measure for `CCC(=O)N(C)C[C@@H]1Oc2ncc(C3=CCCC3)cc2C(=O)N([C@H](C)CO)C[C@@H]1C`: -6.55%; for `c1ccc(-c2ccc(C3[C@@H]4CN(Cc5cccnc5)C[C@H]3N4)cc2)cc1` (some centres not stated): -24.3%.

Consider `Cc1ccc(S(=O)(=O)NCC[C@@H]2CC[C@H](NC(=O)CC3CC3)[C@H](CO)O2)cc1`, for which the CPE inhibition was -2.24%.

In the case of `C[C@@H]1CN([C@H](C)CO)C(=O)c2cc(-c3ccccc3F)cnc2O[C@H]1CN(C)C(=O)CN(C)C`, the CPE inhibition was -0.853%.

In the case of `C[C@@H]1CCCCO[C@H](CN(C)Cc2ccccc2)[C@H](C)CN([C@@H](C)CO)C(=O)c2cc(NC(=O)Nc3cccc4ccccc34)ccc2O1`, the CPE inhibition was -25.3%.

As for `CN(C)C(=O)[C@@H]1[C@@H](CO)[C@@H]2Cn3c(cccc3=O)[C@@H]2N1C(=O)C1CCC1`, the CPE inhibition is -0.032%. `Cc1ccc2nc(-c3ccc(CN4CCC(n5cc(-c6ccccc6)[nH]c5=O)CC4)cc3)c(-c3ccccc3)nc2c1`: the CPE inhibition is -12.7%.

Consider `CCC(=O)N1[C@@H](CO)[C@@H](c2ccccc2)C12CN(C(=O)c1cnccn1)C2`, for which the CPE inhibition was 21.9% (active). For the compound `Nc1[nH]c(C(=O)c2ccc(Br)cc2)c(-c2ccc3c(c2)OCO3)c1C(=O)NCCc1c[nH]c2ccccc12`, the CPE inhibition is 9.1%. Then `COc1cccc(S(=O)(=O)N2CCCCN3[C@H](CO)[C@H](c4ccc(C#CC5CC5)cc4)[C@H]3C2)c1`, with -34.9%; and `COc1ccc(-n2nc3c(c2NC(=O)Cc2cccc(C)c2)CS(=O)C3)cc1` (configuration not stated), with 99.5% (active). The same measure for `COCC#Cc1cnc2c(c1)C(=O)N([C@H](C)CO)C[C@H](C)[C@H](CN(C)C(=O)C1CCOCC1)O2`: 8%.

`COCc1cn(CC[C@@H]2CC[C@@H](NC(=O)Cc3cccnc3)[C@@H](CO)O2)nn1`: the CPE inhibition is -4.68%. On to `CCS(=O)(=O)N1CC2(CN(C(=O)c3ccc(F)cc3)[C@H](CO)c3c2c2ccc(OC)cc2n3C)C1`, for which the CPE inhibition is 21.9% (active). Then `C=CC[C@]1(C(=O)NCC(O)CO)N=C(c2ccc(OCCCO)cc2)O[C@H]1c1ccccc1` (some centres not stated), with 1.79%; and `COc1ccc2cc(-c3[nH]ncc3CNCCn3nc(C)cc3C)ccc2c1`, with 22.2% (active).

With `C[C@H]1CN([C@@H](C)CO)C(=O)c2cccc(NC(=O)Nc3ccccc3)c2O[C@@H]1CN(C)C(=O)Nc1cccc2ccccc12`, the CPE inhibition was 13.2%. Then `COc1ccc(N(C(=O)c2cccnc2)S(=O)(=O)c2ccc(OC)c(OC)c2)cc1`, with 29.9% (active); and `COc1cccc(-c2ccc3n(c2=O)C[C@@H]2[C@@H](CO)[C@H](C(=O)NCC4CC4)N(C(=O)NC(C)C)[C@H]32)c1`, with 13.2%.

For the compound `C[C@H](CO)N1C[C@H](C)[C@@H](CN(C)S(=O)(=O)c2cccs2)Oc2ccc(NC(=O)Nc3ccc(C(F)(F)F)cc3)cc2CC1=O`, the CPE inhibition is 3.14%. The same measure for `CN1c2ccc(-c3ccccc3)cc2[C@@H]2[C@@H](CCN2C(=O)c2ccccc2F)[C@@H]1CO`: 1.36%; for `Cc1noc(C)c1NC(=O)Nc1ccc2c(c1)C(=O)N([C@H](C)CO)C[C@H](C)[C@H](CN(C)C(=O)C1CCCCC1)OCCCC[C@@H](C)O2`: -8%; for `CCNC(=O)C[C@H]1CC[C@@H]2[C@H](COc3ccc(NC(=O)Nc4cccc(Cl)c4)cc3C(=O)N2C)O1`: 3%. Then `COc1ccc(C#Cc2ccc3c(c2)[C@]2(C(=O)N3)[C@H](c3ccccc3OCCO)N3[C@H](c4ccccc4)[C@H](c4ccccc4)OC(=O)[C@H]3[C@@H]2C(=O)N2CCCCCCC2)cc1`, with 22.3% (active).

As for `COc1cccc(-c2cn(CC[C@H]3CC[C@H](NC(=O)CN(C)C)[C@H](CO)O3)nn2)c1`, the CPE inhibition is -8.73%. As to `C[C@H]1CN([C@@H](C)CO)C(=O)c2cc(NS(=O)(=O)c3cccs3)ccc2O[C@@H]1CN(C)C(=O)Nc1ccccc1`, the CPE inhibition is 22.2% (active). On to `CN(C)CC(=O)N1CC2(C1)[C@H](c1ccccc1)[C@H](CO)N2C(=O)C1CC1`, for which the CPE inhibition is 24.3% (active).

For the compound `O=C(CC1CC1)N1[C@H](CO)[C@@H]2c3ccccc3N(S(=O)(=O)c3ccc(F)cc3)C[C@@H]21`, the CPE inhibition is -3.84%.

Consider `CN(C)CC#Cc1ccc([C@H]2[C@@H](CO)N(C(=O)C3CCC3)[C@H]2C#N)cc1`, for which the CPE inhibition was 87.1% (active).

As to `COc1ccc2c3c([nH]c2c1)[C@H](CO)N(C(=O)Nc1ccc(F)cc1)CC31CN(S(=O)(=O)c2cccc(F)c2)C1`, the CPE inhibition was 1.82%. Take `CCOC(=O)[C@H]1[C@H]2COc3ccc(C)cc3[C@@H]2N2C(=O)CN(Cc3ccc(F)cc3)C(=O)[C@@]12C`: the CPE inhibition is -7.57%. The same measure for `C[C@H]1CCCCO[C@H](CN(C)S(=O)(=O)c2ccc(F)cc2)[C@@H](C)CN([C@@H](C)CO)C(=O)c2cc(NS(=O)(=O)c3cn(C)cn3)ccc2O1`: 12.6%; for `CO[C@H](CN(C)S(=O)(=O)c1ccc(Cl)cc1)[C@@H](C)CN(Cc1ccccc1Cl)[C@H](C)CO`: 2.31%; for `CO[C@H]1CN(C)C(=O)c2ccc(NC(=O)c3cc(C)on3)cc2OC[C@@H](C)NC[C@@H]1C`: -4.45%. Then `C[C@@H]1CN([C@H](C)CO)C(=O)c2cc(NC(=O)Nc3ccc4c(c3)OCO4)ccc2O[C@@H](C)CCCCO[C@@H]1CN(C)Cc1ccc2c(c1)OCO2`, with -24.7%.

On to `COc1ccc(NC(=O)Nc2ccc3c(c2)C(=O)N([C@@H](C)CO)C[C@@H](C)[C@H](CN(C)C(=O)NC(C)C)OCCCC[C@H](C)O3)cc1`, for which the CPE inhibition is 3.37%. Then `CC(C)C[C@@H](COCc1ccc(Cl)cc1)N1CCN(C(=O)c2ccc(Cl)cc2Cl)CCC1=O`, with -4.03%; and `CC(=O)N1CC2(C1)[C@H](c1ccccc1)[C@@H](CO)N2C(=O)Cc1ccccc1`, with 4.56%; and `C[C@@H]1CN([C@H](C)CO)C(=O)c2ccccc2-c2ccccc2CO[C@H]1CN(C)C(=O)CCC(F)(F)F`, with 1.69%. The same measure for `CNS(=O)(=O)c1cccc(C(=O)OCC(=O)N2c3ccccc3NC(=O)C2(C)C)c1`: 28.3% (active). The same measure for `COc1ccc(CNC(=O)C2CCCC2)cc1`: -2.88%. Take `C[C@H]1COC(=O)[C@H](CC(=O)OC(C)(C)C)C/C=C\C[C@@H](CC(=O)N[C@H](CO)Cc2ccccc2)C(=O)N1`: the CPE inhibition is 15.2%.

For the compound `CN(C)C(=O)[C@@H]1[C@@H](CO)[C@@H]2Cn3c(ccc(-c4ccccc4)c3=O)[C@@H]2N1CCC(F)(F)F`, the CPE inhibition was 3.4%. `CC(=O)N1[C@H](CO)[C@@H](c2ccc(-c3ccccc3)cc2)[C@H]1CNC(=O)C1CC1`: the CPE inhibition was -7.62%. Then `C[C@H]1CN([C@@H](C)CO)C(=O)c2cc(NS(=O)(=O)c3cccs3)ccc2O[C@@H]1CN(C)C(=O)Nc1cccc2ccccc12`, with -2.31%. Consider `CNC(=O)C[C@@H]1CC[C@@H]2[C@@H](COc3ccc(NC(=O)c4ccc(F)cc4)cc3C(=O)N2C)O1`, for which the CPE inhibition was -2.03%. Then `CC(C)NC(=O)N(C)C[C@H]1Oc2ccc(N(C)C)cc2C(=O)N([C@@H](C)CO)C[C@H]1C`, with -2.75%; and `C[C@@H]1CN([C@H](C)CO)C(=O)c2cc(C#CCN(C)C)cnc2O[C@@H]1CN(C)C(=O)Cc1cccnc1`, with 6.92%. Then `C[C@H](CO)N1C[C@H](C)[C@H](CN(C)Cc2ccncc2)Oc2ccc(N(C)C)cc2C1=O`, with 24.8% (active); and `COCC(=O)N(C)C[C@H]1Oc2cc(C#CC(C)C)ccc2S(=O)(=O)N([C@H](C)CO)C[C@@H]1C`, with -1.85%; and `CN(C)CC(=O)N[C@@H]1CC[C@H](CCn2cc(C3CCCC3)nn2)O[C@H]1CO`, with 77.7% (active). Take `CCC(=O)N1CCC2(CC1)CN(Cc1cccc(OC)c1)[C@@H](CO)c1[nH]c3cc(OC)ccc3c12`: the CPE inhibition was -4.07%. As to `CC(C)(C)NC(=O)C(CCc1ccccc1)n1c(=O)c(-c2ccccc2)nc2ccccc21` (configuration not stated), the CPE inhibition was 8.63%. Take `C[C@H](CO)N1C[C@H](C)[C@@H](CN(C)Cc2ccncc2)Oc2ccc(NC(=O)Nc3ccccc3)cc2C1=O`: the CPE inhibition was 7.94%. The same measure for `COc1ccc(SSc2ccc(OC)cc2C(=O)O)c(C(=O)O)c1`: 2.7%.

On to `O=C(NC[C@H]1[C@@H](c2ccccc2)[C@H](CO)N1CC1CC1)c1cccnc1`, for which the CPE inhibition was -7.73%. Then `O=C(C[C@@H]1CC[C@@H](NC(=O)CC2CC2)[C@H](CO)O1)NCc1ccc(-c2ccccc2)cc1`, with 2.21%.

For the compound `N#C[C@H]1[C@H](c2ccc(C#Cc3ccc(F)cc3)cc2)[C@@H](CO)N1C(=O)C1CCCC1`, the CPE inhibition is 22.7% (active).
